# Measured values published in PubChem BioAssay (NCI).
# Compounds without any hit were thinned out: in the full panel of roughly 83,000, 20% have a hit.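 Single-dose data. Exposure time 48 hours. Values below 10 considered active.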 Values without a mark were called inactive. The source made the active and inactive calls.
# Legend:
# Assay in all cases: NCI-60 one-dose screen, 48 h (100 = growth as untreated, 0 = no growth, -100 = all killed)
# NCI-H23 lung = settings: 10 µM unless noted
# NCI-H226 lung = settings: 10 µM unless noted
# NCI-H322M lung = settings: 10 µM unless noted
# HOP-62 NSCLC = settings: 10 µM unless noted
# NCI-H460 lung = settings: 10 µM unless noted
# HOP-92 NSCLC = settings: 10 µM unless noted
# NCI-H522 lung = settings: 10 µM unless noted
# A549/ATCC NSCLC = settings: 10 µM unless noted
# 786-0 renal = settings: 10 µM unless noted
# COLO 205 colon = settings: 10 µM unless noted
# DU-145 prostate = settings: 10 µM unless noted
# K-562 leukemia = settings: 10 µM unless noted
# MALME-3M melanoma = settings: 10 µM unless noted
# MDA-MB-231 breast = settings: 10 µM unless noted
# RXF 393 renal = settings: 10 µM unless noted
# SF-268 CNS = settings: 10 µM unless noted
# SF-295 CNS = settings: 10 µM unless noted
# SF-539 CNS = settings: 10 µM unless noted
# UACC-257 melanoma = settings: 10 µM
# M14 melanoma = settings: 10 µM unless noted
Structure (SMILES),growth (NCI-H23 lung),growth (NCI-H226 lung),growth (NCI-H322M lung),growth (HOP-62 NSCLC),growth (NCI-H460 lung),growth (HOP-92 NSCLC),growth (NCI-H522 lung),growth (A549/ATCC NSCLC),growth (786-0 renal),growth (COLO 205 colon),growth (DU-145 prostate),growth (K-562 leukemia),growth (MALME-3M melanoma),growth (MDA-MB-231 breast),growth (RXF 393 renal),growth (SF-268 CNS),growth (SF-295 CNS),growth (SF-539 CNS),growth (UACC-257 melanoma),growth (M14 melanoma)
CS(=O)c1nccc(-c2c(-c3ccc(F)c(OCc4ccccc4)c3)nc3sccn23)n1 (stereo not given),88.2%,96.3%,73.1%,103%,19.1%,51.8%,31.6%,100%,99.1%,106%,4.02% (active),17.8%,91.7%,93.8%,96.6%,105%,101%,94.6%,19.8%,96.5%
COc1ccc(/C=C/C(=O)c2nnn(-c3ccc(Br)cc3)c2C)cc1OC,59.9%,70.7%,95.3%,88.1%,84.3%,81%,67.7%,73.6%,93.5%,90.4%,73.5%,19.2%,83%,83.3%,80.3%,89.4%,80.2%,83.7%,85.3%,60.4%
COc1ccc(-c2nnc(/N=C3/C(=O)Nc4ccc(Br)cc43)o2)cc1,95.5%,101%,93.9%,106%,101%,97.1%,98.6%,104%,103%,105%,101%,93.1%,98.4%,108%,112%,99.3%,99.2%,97.9%,106%,101%
COc1ccc(Oc2ccc(C3CC(c4cc(OC)c(OC)c(OC)c4)=NN3C(C)=O)cc2)cc1 (stereo not given),24.1%,17.1%,46.9%,48.1%,23.8%,12.2%,20%,24.8%,29.2%,11.1%,40.4%,16.1%,33.6%,40.6%,17%,38.6%,22.5%,46.5%,40.3%,27.6%
C(=C(\C1=NCCN1)n1cnc2ccccc21)/c1cccc2ccccc12,90.7%,76.4%,88.2%,88.6%,101%,8.37% (active),79.4%,94%,92.5%,106%,98.1%,84.9%,91.7%,81%,46.9%,85%,76.9%,91.7%,94.7%,70%
O=C(Nc1ccc(Cl)cc1)Nc1nc2ccc([N+](=O)[O-])cc2s1,-45.5% (active),-15% (active),2.65% (active),-33.5% (active),-9.27% (active),-25.9% (active),-21.3% (active),1.71% (active),5.56% (active),-62.6% (active),14%,1.43% (active),-21.3% (active),-17.5% (active),-37.2% (active),7.98% (active),-57.9% (active),-22.3% (active),-32.6% (active),-20.4% (active)
C=CCn1c(SCC(=O)c2ccc(OC)cc2)nnc1-c1ccc(OC)cc1,97.6%,87.1%,97.4%,102%,102%,88.9%,99%,99.2%,99.4%,98.8%,99.8%,94.7%,96.4%,94.9%,87.9%,95.2%,97.7%,100%,96.8%,90.9%
